# The supplement of paper PMC10042075
# Structures can show the parent of a compound that is named as a salt.
# Tested on: LASCPC-01
# Assay: cell viability relative to DMSO control (fraction); higher = less growth inhibition (more viable cells)
# Conditions: 2 µM; 72 h
# Procedure, shortened: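 Serotonin-pathway compounds from a 7315-compound library were each tested at 2 μM for 72 hours in triplicate on LASCPC-01 human prostate cancer cells in 384-well plates. Viability was measured by CellTiter-Glo luminescence relative to solvent-control signal.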
compound,measurement,value
CC(C)(C)c1ccc(CN2CCN(C(c3ccccc3)c3ccc(Cl)cc3)CC2)cc1 (centres undefined) [Buclizine HCl],cell viability,0.896
Cc1ccc(C(=O)Oc2ccc(C(CN(C)C)C3(O)CCCCC3)cc2)cc1 (centres undefined) [Ansofaxine hydrochloride],cell viability,0.931
Cc1cc(-c2ccccc2)nnc1NCCN1CCOCC1 [Minaprine dihydrochloride],cell viability,1
CNS(=O)(=O)Cc1ccc2[nH]cc(CCN(C)C)c2c1 [Sumatriptan Succinate],cell viability,0.971
CN1CCC(=C2c3ccccc3CCc3sccc32)CC1 [Pizotifen],cell viability,0.586
O=C(O)Cc1c[nH]c2ccc(O)cc12 [5-Hydroxyindolacetic acid],cell viability,0.928
COc1cc2c(cc1OC)[C@@H]1Cc3ccc(OC)c(OC)c3CN1CC2 [Rotundine],cell viability,1.05
O=C1[C@H]2CCCC[C@H]2C(=O)N1CCCCN1CCN(c2nsc3ccccc23)CC1 [Perospirone],cell viability,0.997
CC(N)C(=O)OC(C)(C)Cc1ccc(Cl)cc1 (centres undefined) [Alaproclate hydrochloride],cell viability,1.13
Cc1nccn1CC1CCc2c(c3ccccc3n2C)C1=O (centres undefined) [Ondansetron HCl],cell viability,1.03
N#Cc1cc(CN2CCC(Nc3ncnc4sc(Cl)cc34)CC2)ccc1F,cell viability,0.875
Cc1nccn1CC1CCc2c(c3ccccc3n2C)C1=O (centres undefined) [Ondansetron hydrochloride],cell viability,1.12
CNc1cc(NS(=O)(=O)c2ccc(N)cc2)nc(NC)n1 [Ro 04-6790 dihydrochloride],cell viability,1.03
CCCCCNC(=N)N/N=C/c1c[nH]c2ccc(OC)cc12 [Tegaserod maleate],cell viability,0.531
CN1CCC[C@@H]1Cc1c[nH]c2ccc(CCS(=O)(=O)c3ccccc3)cc12 [Eletriptan HBr],cell viability,0.983
CN(C)[C@@H]1CCc2[nH]c3ccc(NC(=O)c4ccc(F)cc4)cc3c2C1,cell viability,0.693
O=C1NCCN1CCN1CCC(c2cn(-c3ccc(F)cc3)c3ccc(Cl)cc23)CC1 [Sertindole],cell viability,0.499
CCOc1cc(N)c(Cl)cc1C(=O)NCC1CN(Cc2ccc(F)cc2)CCO1 (centres undefined) [Mosapride Citrate],cell viability,0.912
O=c1c(-c2ccc(O)cc2)coc2c([C@@H]3O[C@H](CO)[C@@H](O)[C@H](O)[C@H]3O)c(O)ccc12 [Puerarin],cell viability,0.989
CC(C)COc1ccc(CNC(=O)N(Cc2ccc(F)cc2)C2CCN(C)CC2)cc1 [Pimavanserin],cell viability,0.72
N[C@@H]1CC[C@@H](c2ccc(Cl)c(Cl)c2)c2ccccc21 [Dasotraline hydrochloride],cell viability,1.13
COc1ccccc1N1CCN(CCN2C(=O)CC3(CCCC3)CC2=O)CC1,cell viability,0.815
Cc1ncc(CO)c(CO)c1O [Metadoxine],cell viability,1.13
CCc1nn(CCCN2CCN(c3cccc(Cl)c3)CC2)c(=O)n1CCOc1ccccc1 [Nefazodone hydrochloride],cell viability,1.03
Cc1cc(NC(=O)Nc2ccc3c(ccn3C)c2)sn1,cell viability,0.944
COc1ccc(NC(=O)c2ccc(-c3ccc(-c4noc(C)n4)cc3C)cc2)cc1N1CCN(C)CC1,cell viability,0.512
O=C(O[C@@H]1C[C@@H]2C[C@H]3C[C@H](C1)N2CC3=O)c1c[nH]c2ccccc12 [Dolasetron],cell viability,1.15
O=c1ccccn1CC1(O)CCN(Cc2ccccc2)CC1,cell viability,1.05
COc1ccc2cccc(CCNC(C)=O)c2c1 [Agomelatine],cell viability,1.07
